Measurements reported in PubChem BioAssay AID492952 (Southern Research Specialized Biocontainment Screening …, 2010).
The campaign covered roughly 2,300 compounds. About 1,500 (65%) were called active. So high a share suggests a set chosen from earlier hits. The list shows a part of the results. Measured potencies and affinities stand elsewhere. Values without a mark were called inactive. The rule behind the calls is not given here.

Experiment: replicating M. tuberculosis growth inhibition, dose response, non-replicating M. tuberculosis project, H37Rv (AID 492952);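 note: Mycobacterium tuberculosis grown in culture; growth inhibition read after a week of incubation; 0% = bacteria alone untreated and 100% = bacteria with high antibiotic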
Details: series mostly up to 50 µM; inhibition: at the top concentration

| Structure (SMILES) | inhibition [%] |
| --- | --- |
| CC(=O)CCC1CC(c2ccc(Cl)cc2)=NO1 (centres undefined) | -2.41 |
| COC(=O)c1ccccc1NC(=O)C1CC(c2ccc(F)cc2)=NO1 (centres undefined) | 0.43 |
| COc1ccc(OCCC(=O)OCC(=O)Nc2ccc(Br)cc2)cc1 | -1.7 |
| CC(C)(C)c1ccc(OCCC(=O)OCC(=O)NC2CCCCC2)cc1 | 7.57 |
| O=C(COc1ccc([N+](=O)[O-])cc1)NNC(=O)c1cccs1 | 1.87 |
| CC/C(=C\c1oc2cc3ccccc3cc2[n+]1CC)Nc1ccccc1 | 7.42 |
| Brc1ccc(OCCCCN2CCCCC2)cc1 | 4.82 |
| CCOC(=O)c1c(-c2ccc(C)o2)csc1NC(=O)CN1CCCCC1 | -3.2 |
| CCc1nnc(NC(=O)CN2CCN(c3ccccc3F)CC2)s1 | 2.97 |
| COc1ccc2cc(C(=O)NCc3ccccc3)c(=O)oc2c1 | 2.96 |
| COCCNC(=O)c1cc2cc(Cl)cc(Cl)c2oc1=O | 17.8 |
| NC(=O)N/N=C/c1ccccc1OC(=O)c1cc2ccccc2oc1=O | -0.54 |
| COc1cccc2cc(C(=O)c3ccc([N+](=O)[O-])cc3)oc12 | -3.88 |
| CC(C)[C@H](NC(=O)c1ccc(Br)cc1)C(=O)NC1CCCCC1 | -2.73 |
| Oc1ccc(Cl)cc1CNCc1ccc(F)cc1 | 6.19 |
| O=C(N/N=C/c1coc2ccccc2c1=O)c1ccc(Cl)cc1 | -4.23 |
| C=CCn1c(=O)c(C(=O)Nc2cccnc2)c(O)c2ccccc21 | 4.9 |

| Structure (SMILES) | inhibition [%] |
| --- | --- |
| O=C(N/N=C/c1cccc(F)c1)c1c(O)c2ccccc2[nH]c1=O | -1.02 |
| O=C1CC(N2CCSCC2)C(=O)N1CCc1ccccc1 (centres undefined) | -2.96 |
| Cc1cc2ccccc2n1CCNC(=O)C(C)(C)C | 0.54 |
| CC1CCN(CCOCCSc2ccc(Cl)cc2)CC1 | 3.18 |
| O=C(COc1ccc(Cl)cc1)Nc1ccc2[nH]ncc2c1 | -6.62 |
| CCCCCCNC(=O)c1ccc(Br)o1 | -4.43 |
| C=CCNc1nc(C(=O)OCC(=O)c2cccc(Br)c2)cs1 | -5.99 |
| CCOc1ccc(OCc2ccc(C(=O)N/N=C(\C)c3ccccn3)cc2)cc1 | 6.16 |
| COc1ccc(C(=O)Nc2ccccc2C(=O)N/N=C/c2ccco2)cc1 | -1.33 |
| CC(=O)NCCOC(=O)Nc1sc(=S)n(C)c1C | 0.93 |
| C/C(=N\Nc1ccc(Cl)cc1)c1ccccn1 | 5.57 |
| Cc1cc(O)c(-c2cc(O)c(C)cc2O)cc1O | 7.62 |
| COC(=O)c1ccc(COC(=O)CCS(=O)(=O)c2ccc(C)cc2)cc1 | 1.11 |
| O=C(COC(=O)c1ccccn1)Nc1cccc(Cl)c1Cl | 7.17 |
| CC(C)(C)C(=O)COc1ccccc1[N+](=O)[O-] | 5.63 |
| COCCn1c(C)cc(C(=O)COC(=O)c2ccc(Br)o2)c1C | 2.14 |
| C=CC[n+]1ccn(-c2nc3ccccc3nc2[N-]S(=O)(=O)c2cccs2)c1 | 0.1 |
